PLC-gamma1 inh: PLC-gamma1 (human) inhibition, primary screen. 370,000 compounds, 0.84% hits. P19174. purified PLC-gamma1, fluorogenic substrate, fluorescence. AID 720700. inhibition, % at 12.2 µM; in the data active = inhibition above about 9.5%
Target sequence (P19174 whole entry, looked up): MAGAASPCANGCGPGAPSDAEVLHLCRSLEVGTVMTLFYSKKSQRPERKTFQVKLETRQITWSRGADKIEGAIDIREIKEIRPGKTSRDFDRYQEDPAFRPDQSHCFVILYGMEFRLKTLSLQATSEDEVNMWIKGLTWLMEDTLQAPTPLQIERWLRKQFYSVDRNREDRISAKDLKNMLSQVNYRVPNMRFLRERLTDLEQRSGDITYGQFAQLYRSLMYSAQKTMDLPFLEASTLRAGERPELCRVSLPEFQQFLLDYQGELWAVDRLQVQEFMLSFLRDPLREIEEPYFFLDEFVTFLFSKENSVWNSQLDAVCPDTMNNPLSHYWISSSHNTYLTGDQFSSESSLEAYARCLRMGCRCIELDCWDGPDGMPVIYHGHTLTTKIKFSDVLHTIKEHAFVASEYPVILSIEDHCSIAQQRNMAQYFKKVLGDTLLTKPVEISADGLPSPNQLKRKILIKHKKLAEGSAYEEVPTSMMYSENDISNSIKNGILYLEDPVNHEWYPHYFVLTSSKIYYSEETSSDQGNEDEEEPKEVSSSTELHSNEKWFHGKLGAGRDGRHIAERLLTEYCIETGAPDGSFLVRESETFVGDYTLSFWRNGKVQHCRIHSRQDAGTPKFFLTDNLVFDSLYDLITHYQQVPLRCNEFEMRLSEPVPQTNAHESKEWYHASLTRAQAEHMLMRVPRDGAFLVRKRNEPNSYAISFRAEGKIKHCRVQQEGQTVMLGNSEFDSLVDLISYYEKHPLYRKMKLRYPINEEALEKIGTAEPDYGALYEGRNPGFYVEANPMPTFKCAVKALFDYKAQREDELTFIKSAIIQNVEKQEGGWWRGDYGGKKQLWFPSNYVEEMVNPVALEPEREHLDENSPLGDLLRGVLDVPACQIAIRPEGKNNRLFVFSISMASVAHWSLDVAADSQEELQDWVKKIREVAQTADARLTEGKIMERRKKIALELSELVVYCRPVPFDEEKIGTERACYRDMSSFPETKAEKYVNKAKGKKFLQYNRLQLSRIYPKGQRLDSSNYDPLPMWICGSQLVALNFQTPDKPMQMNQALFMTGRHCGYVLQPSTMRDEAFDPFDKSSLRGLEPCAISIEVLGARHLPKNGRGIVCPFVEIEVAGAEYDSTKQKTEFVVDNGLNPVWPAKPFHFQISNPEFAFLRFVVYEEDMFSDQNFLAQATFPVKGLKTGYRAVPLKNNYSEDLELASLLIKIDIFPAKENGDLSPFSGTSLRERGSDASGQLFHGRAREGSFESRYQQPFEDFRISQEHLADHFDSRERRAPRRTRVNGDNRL
ADAM10 inh: ADAM10 inhibition, QFRET primary screen | inhibition, % at 7 µM | recombinant ADAM10, EDANS/DABCYL FRET peptide cleavage, 3 h | AID 720582 | O14672 | 370,000 compounds, 0.62% hits;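 active = inhibition above a per-campaign cutoff equal to the mean of compounds falling between control-based bounds plus 3 SD, cut at about 20% in these data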;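 note: 0% = DMSO wells while the 100% control is not disclosed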
PLCb3 inh: PLC-beta3 (human) inhibition, primary screen; inhibition, % at 12.2 µM; 370,000 compounds, 0.18% hits; Purified PLC-beta3, fluorogenic substrate, fluorescence; AID 720704; Q01970;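 note: 0% = median of compound wells on plate and 100% = full blocker control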
KLK7 zymogen act: activators of human kallikrein-7 zymogen; 370,000 compounds, 0.9% hits; activation, % at 7 µM; purified proKLK7, EDANS-DABCYL substrate fluorescence; 100% is mature enzyme control, 0% vehicle; AID 652039; P49862;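 active = activation above the mean of all tested compounds plus 3 SD, computed per campaign excluding outliers beyond control limits, cut at about 13% in these data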
ADAM17 inh: ADAM17 inhibition, QFRET primary screen; recombinant ADAM17, EDANS/DABCYL FRET peptide cleavage; inhibition, % at 6.95 µM; 370,000 compounds, 0.83% hits; P78536;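 active = inhibition above the mean of compounds lying between control limits plus 3 SD, set per campaign, cut at about 8.5% in these data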;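 note: 0% = DMSO-only wells as the low control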
PLCg1 ctr: inhibits human PLC-gamma1 in PLC-beta3 counter-screen; shares compounds with PLC-gamma1 inh; purified PLC-gamma1, fluorogenic substrate, fluorescence; inhibition, % at 12.3 µM; 3,300 compounds, 3.1% hits; in the data active = inhibition above about 9.5%
PLCbeta3 conf: human PLC-beta3 inhibition, confirmation | inhibition, % at 12.3 µM | purified PLC-beta3, fluorogenic substrate fluorescence | shares compounds with PLC-gamma1 inh | 3,300 compounds, 1% hits
An asterisk follows results filed as active; nt = no result given. Shown are actives, neighbours in structure and some others; about 2.9% of the full set was active somewhere. Cut-off read from the data, not from the text of the source, unless noted: active = inhibition above about 11%; inactive = the rest.

SMILES	PLC-gamma1 inh	ADAM10 inh	PLCb3 inh	KLK7 zymogen act	ADAM17 inh	PLCg1 ctr	PLCbeta3 conf
C[C@H](O)[C@@H]1C(=O)N2CCc3c([nH]c4cccc(-c5ccccc5)c34)[C@@H]2C[C@@H]1N(C)C(=O)C1CCCCC1	-17.3	-44.7	-26.8	-1.1	-12.8	nt	nt
COc1ccc(-c2cc(=O)c3c(O)c(OC)c(OC)c(OC)c3o2)cc1	0.0	-3.5	-0.6	0.3	-2.9	nt	nt
CC12CC3(C)CC(C)(C1)CC(C(N)=O)(C2)C3	10.5*	1.4	12.6*	-0.6	2.4	3.5	-2.1
OCC[C@H]1C[C@@H](O)[C@H](O)[C@]2(CCc3ccccc3O2)O1	8.9	0.4	10.8*	0.8	5.9	-4.8	0.7
C=CCNC(=O)C(C(=O)OCC)C1CCCCC1 (stereo not drawn)	10.2*	6.7	13.6*	0.0	6.1	-2.0	-7.9
COC(=O)C1=C(C)N(Cc2ccccc2C(F)(F)F)C(=NCc2cc(OC)c(OC)c(OC)c2)NC1c1ccccc1C(F)(F)F (stereo not drawn)	-1.5	-16.9	-6.0	0.8	-4.5	nt	nt
O=C(CCc1ccccc1)N[C@H]1[C@H](OCc2ccccc2)CCC[C@@]12C(=O)N(Cc1ccccc1)c1ccccc12	2.7	5.9	4.2	-0.5	3.2	nt	nt
COc1ccccc1NC(=O)c1cc2c(cc1Cl)N1CCCCCC1=NS2(=O)=O	12.2*	-6.9	10.1	0.6	7.3	-4.1	-0.9
CCOC(=O)[C@]12CCCC=C1N(CCCOC)C(=O)[C@@H]2CC(=O)NCCCN1CCCC1=O	2.1	4.1	3.0	0.2	-1.1	nt	nt
Cc1ccc(OCC(=O)Nc2sc3c(c2C#N)CC(C)(C)NC3(C)C)cc1	10.0*	9.9	-51.1	0.7	1.2	-3.3	1.7
O=C(NC1CCCCN(Cc2ccc(Cl)cc2)C1=O)c1cccc(C(F)(F)F)c1 (stereo not drawn)	-2.1	-1.0	-2.6	0.0	2.5	nt	nt
CSCc1cc(C(=O)NCCN2CCOCC2)c(N)s1	-1.9	-8.2	-4.9	0.5	-1.6	nt	nt
COC1=C[C@H](C(=O)N[C@H]2CCCC[C@@H]2NC(C)=O)[C@@]2(C)Cc3ccccc3[C@H]2CC1=O	0.5	-6.5	-2.0	0.4	-2.4	nt	nt
CN(CC(=O)Nc1cccc(F)c1)C(=O)c1ccccc1CCc1ccccc1	5.5	11.7	-5.6	-0.3	3.3	nt	nt
NC(=O)CSc1nc2c(sc(=S)n2-c2ccccc2)c(=O)[nH]1	10.1*	5.4	-0.8	-1.0	2.3	-3.0	0.5
CC(C)C(C)NC(=O)COC(=O)C1CCN(S(=O)(=O)c2ccc3c(c2)OCCO3)CC1 (stereo not drawn)	11.1*	-10.0	-1.6	0.8	-2.3	-5.5	-1.3
N#Cc1ccc(C(=O)NCC2CCN(C(=O)C(=O)c3cccs3)CC2)cc1	-0.1	-2.0	5.0	-0.2	-0.7	nt	nt
COc1ccc(Cl)cc1NC(=O)c1cccc([N+](=O)[O-])c1O	10.0*	4.6	6.2	-0.1	-1.2	-1.8	-4.5
CC(C)(CO)Cc1cc(C(C)(C)C)c(O)c(C(C)(C)C)c1	11.0*	12.8	3.8	-0.3	0.0	-6.7	-3.8
Cn1cnnc1SCC(=O)n1c2ccccc2c2ccccc21	13.7*	4.6	7.9	-0.1	7.9	-10.2	-5.9
CCCCNS(=O)(=O)CC1NCc2cc(F)ccc21 (stereo not drawn)	-4.8	0.9	-5.0	-0.1	-0.2	nt	nt
CCOC(=O)c1ccccc1NC(=O)CN(c1ccccc1OC)S(C)(=O)=O	6.9	10.6	11.2*	0.7	4.6	-2.6	-6.3
CC(C)(C)c1ccccc1OCC(O)CN1CCN(c2ccccn2)CC1 (stereo not drawn)	12.4*	19.5	-4.3	0.3	4.2	0.2	-2.0
Cc1cc(C(=O)CN2C(=O)C(=O)N(Cc3ccco3)C2=O)c(C)n1CCc1ccc(F)cc1	-2.7	-14.0	-18.8	-0.1	0.2	nt	nt
COC(=O)COc1nc(C)c2c(c1C#N)CC(C)(C)OC2	0.7	6.0	10.9*	0.2	-1.8	4.3	6.2
SMILES	PLC-gamma1 inh	ADAM10 inh	PLCb3 inh	KLK7 zymogen act	ADAM17 inh	PLCg1 ctr	PLCbeta3 conf
CC1CCN(C(=O)Cn2c(=O)n(CCCC(=O)NCc3ccco3)c(=O)c3sccc32)CC1	13.3*	-3.5	-1.8	0.6	2.9	-7.5	-1.9
O=C(c1cc(F)ccc1F)N1CCCC(c2nc(-c3cccs3)no2)C1 (stereo not drawn)	-3.1	-4.2	1.6	0.1	-0.3	nt	nt
CCN(CC)C(=O)Oc1ccc2c(c1)O/C(=C\c1ccco1)C2=O	-63.9	-15.8	-93.6	7.3	-9.4	nt	nt
CC(=O)N1CCN(c2ccc(N3CCN(C(C)=O)[C@H](C)C3)c(C)c2)[C@@H](C)C1	0.3	-5.0	3.9	1.0	-1.5	nt	nt
CC(=O)N1C[C@@H](CO)[C@@H](N(C)C(=O)/C=C/c2ccccc2)C[C@H]1c1ccccc1	3.0	-13.8	1.3	0.9	-2.0	nt	nt
COCC(=O)Nc1ccccc1C(=O)Nc1ccc(OC)cc1	10.8*	1.9	1.2	-0.8	1.7	-7.3	-0.6
CC(C)Cc1cc(C(=O)Nc2cc(C(F)(F)F)ccc2Cl)no1	12.1*	-2.5	2.9	-0.3	2.8	-6.5	-4.2
CCC(C)NC(=O)C1(O)c2ccccc2NC(=O)N1c1ccc(C)c(C)c1 (stereo not drawn)	11.4*	0.4	6.8	-0.9	3.9	-7.2	-19.5
Cc1ccc2c(c1)C(CS(=O)(=O)NCCc1ccccc1)NC2 (stereo not drawn)	-6.8	-1.1	-10.1	0.2	-2.7	nt	nt
Cc1cc(NC(=O)c2cc(-c3ccccc3)on2)n(-c2ccccc2)n1	8.8	-1.4	11.5*	0.9	0.4	-8.6	-7.8
COc1ccc(N/N=C(\C#N)C(N)=O)cc1	-1.7	0.3	0.3	0.2	0.9	nt	nt
NNC(=O)c1ccc2nc(-c3ccc(Br)cc3)cn2c1	-15.7	-75.8	-26.4	4.9	-15.4	nt	nt
Cc1[nH]n(S(=O)(=O)Cc2ccccc2)c(=O)c1N=Nc1ccccc1Cl	11.6*	9.4	1.0	-0.2	0.8	1.7	5.1
CCCCNC(=O)C[C@H]1C[C@@]2(C(=O)OC)C(=C[C@H](COCc3ccccc3)O[C@@H]2C)N(Cc2ccc3c(c2)OCO3)C1=O	-0.7	1.2	2.4	-0.1	-1.4	nt	nt
CN(C)c1ncnc2c1ncn2[C@H]1CN(CCN2CCOCC2)C[C@@H](CO)O1	10.7*	8.3	5.6	-0.2	4.4	0.2	-0.1
CCCn1c(O)c(N=NC(=O)CNC(=O)/C=C/c2ccc(OC)cc2)c2ccccc21	1.1	10.0	-5.1	-0.5	-1.5	nt	nt
Cc1c(C#N)c(NC(=O)c2cccc(Cl)c2)n(Cc2ccccc2)c1C	9.9*	4.9	0.7	0.2	2.9	0.2	1.2
O=C(COC(=O)/C=C/c1cccc(F)c1)NNC(=O)c1ccccc1	10.7*	7.7	3.9	0.1	3.8	-10.3	-5.1

Compound activity (PubChem BioAssay)
